# Experimental data taken from PubChem BioAssay (NCATS).
# Results filed as inconclusive are left out. Entries that show only a call come without a potency. Unmarked numbers belong to inactive results. Calls of active or inactive are those of the source. Calls follow the shape of the dose curve; as a rule, active = well fitted curve in the direction sought with a large enough effect; inconclusive = small, poorly fitted or top-dose-only effect, or another doubt; inactive = no such curve, though single readings can be large; an effect the other way counts as inactive or inconclusive. Where a SMILES comes first, the peptide text is derived from it. [ ]: non-standard residue; d: D form. Hyp = O=C(O)[CH]1C[CH](O)CN1; Phe(ol) = N[CH](CO)Cc1ccccc1; Iva = CC[C](C)(N)C(=O)O; Aib = CC(C)(N)C(=O)O
# Columns and labels:
# NIH3T3 = assay: qHTS assay to identify novel small-molecules to repurpose for Merkel cell carcinoma treatment (AID 1296009); details: MCC and control cell lines, CellTiter-Glo viability, 72 h; series mostly up to 44.8 µM; also: nearly all actives have a fitted effect of over 60% in size
# How it was run: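 Cell viability measured by CellTiter-Glo following 72 hr compound treatment at 37 degree celsius, with NPC and MIPE libraries tested in 8- and 11-point concentration series.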
# C33A = assay: Primary qHTS to identify gynecologic anti-cancer compounds using libraries of approved drugs and bioactive compounds (AID 1345084); details: Gynecologic cancer cell panel viability, ATPlite luminescence, 48 h; series mostly up to 57.5 µM; also: nearly all actives have a fitted effect of over 55% in size; also: potency is read from the fitted curve at half-maximal effect
# How it was run: (§1)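 Luminescence from the ATPlite ATP-monitoring reagent indicates viable cell number; lower signal means cytotoxicity. Cells received compound 16 h after seeding and were exposed for 48 h across five concentrations.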
# CASKI = assay: as above; details: Gynecologic cancer cell panel viability, ATPlite luminescence, 48 h; series mostly up to 57.5 µM
# How it was run: as §1
# Es-2 = assay: as above; details: Gynecologic cancer cell panel viability, ATPlite luminescence, 48 h; series mostly up to 57.5 µM
# How it was run: as §1
# HeLa = assay: as above; details: Gynecologic cancer cell panel viability, ATPlite luminescence, 48 h; series mostly up to 57.5 µM
# How it was run: as §1
# Hek293T = assay: as above; details: Gynecologic cancer cell panel viability, ATPlite luminescence, 48 h, control line for the selectivity index; series mostly up to 57.5 µM
# How it was run: as §1
# JEG-3 = assay: as above; details: Gynecologic cancer cell panel viability, ATPlite luminescence, 48 h; series mostly up to 57.5 µM
# How it was run: as §1
# OV90 = assay: as above; details: Gynecologic cancer cell panel viability, ATPlite luminescence, 48 h; series mostly up to 57.5 µM
# How it was run: as §1
# PA-1 = assay: as above; details: Gynecologic cancer cell panel viability, ATPlite luminescence, 48 h; series mostly up to 57.5 µM
# How it was run: as §1
# SKOV3 = assay: as above; details: Gynecologic cancer cell panel viability, ATPlite luminescence, 48 h; series mostly up to 57.5 µM
# How it was run: as §1
# Tov-21-G = assay: as above; details: Gynecologic cancer cell panel viability, ATPlite luminescence, 48 h; series mostly up to 57.5 µM
# How it was run: as §1
# Tov112D = assay: as above; details: Gynecologic cancer cell panel viability, ATPlite luminescence, 48 h; series mostly up to 57.5 µM
# How it was run: as §1
# CAOV3 = assay: as above; details: Gynecologic cancer cell panel viability, ATPlite luminescence, 48 h; series mostly up to 57.5 µM
# How it was run: as §1
smiles,measurement,setting,value
COc1cc2nc(N3CCN(C(=O)COc4c(OC)cccc4C(C)C)CC3)nc(N)c2cc1OC,Potency,NIH3T3,inactive
same,Potency,C33A,inactive
same,Potency,CASKI,inactive
same,Potency,Es-2,inactive
same,Potency,HeLa,inactive
same,Potency,Hek293T,inactive
same,Potency,JEG-3,inactive
same,Potency,OV90,inactive
same,Potency,PA-1,inactive
same,Potency,SKOV3,inactive
same,Potency,Tov-21-G,inactive
same,Potency,Tov112D,inactive
CC(=O)NC(C(=O)O[C@H]1CCC(C)(C)[C@@H]2CC=C3C(=O)OCC3(O)[C@@]12C)C(C)C (stereo not given in full),Potency,NIH3T3,inactive
same,Potency,CAOV3,inactive
same,Potency,CASKI,inactive
same,Potency,Es-2,inactive
same,Potency,HeLa,inactive
same,Potency,Hek293T,inactive
same,Potency,JEG-3,inactive
same,Potency,Tov-21-G,inactive
same,Potency,Tov112D,inactive
CC(=O)c1ccc2c(c1)[C@H](NC(=O)c1ccc(F)c(Cl)c1)[C@H](O)C(C)(C)O2,Potency,NIH3T3,inactive
same,Potency,C33A,inactive
same,Potency,CASKI,inactive
same,Potency,Es-2,inactive
same,Potency,HeLa,inactive
same,Potency,Hek293T,inactive
same,Potency,JEG-3,inactive
same,Potency,OV90,inactive
same,Potency,PA-1,inactive
same,Potency,SKOV3,inactive
same,Potency,Tov-21-G,inactive
same,Potency,Tov112D,inactive
C[C@H]1CC[C@@]2(OC1)O[C@H]1CC3C4CC[C@H]5C[C@@H](O)CC[C@]5(C)C4=CC(=O)[C@]3(C)[C@H]1[C@@H]2C (stereo not given in full),Potency,NIH3T3,inactive
same,Potency,C33A,inactive
same,Potency,CASKI,inactive
same,Potency,Es-2,inactive
same,Potency,HeLa,inactive
same,Potency,Hek293T,inactive
same,Potency,JEG-3,inactive
same,Potency,OV90,inactive
same,Potency,PA-1,inactive
same,Potency,SKOV3,inactive
same,Potency,Tov-21-G,inactive
same,Potency,Tov112D,inactive
CCC(C)(NC(=O)C(CCC(N)=O)NC(=O)C1CC(O)CN1C(=O)C(C)(C)NC(=O)C(C)(C)NC(=O)C(CC(C)C)NC(=O)CNC(=O)C(NC(=O)C(C)(C)NC(=O)C(C)(C)NC(=O)C(C)(C)NC(=O)C(Cc1ccccc1)NC(C)=O)C(C)C)C(=O)N1CC(O)CC1C(=O)NC(C)(C)C(=O)NC(CO)Cc1ccccc1 (stereo not given) (Ac-F[Aib][Aib][Aib]VGL[Aib][Aib][Hyp]Q[Iva][Hyp][Aib][Phe(ol)]; configuration not given here),"activity change, negative = cytotoxicity",C33A,-28.9% [at 6.55 µM]
same,"activity change, negative = cytotoxicity",CAOV3,-2.26% [at 6.55 µM]
same,"activity change, negative = cytotoxicity",CASKI,-19.9% [at 6.55 µM]
same,"activity change, negative = cytotoxicity",Es-2,-0.689% [at 6.55 µM]
same,"activity change, negative = cytotoxicity",HeLa,-3.33% [at 6.55 µM]
same,"activity change, negative = cytotoxicity",Hek293T,-7.78% [at 6.55 µM]
same,"activity change, negative = cytotoxicity",JEG-3,-14.6% [at 6.55 µM]
same,"activity change, negative = cytotoxicity",OV90,-17.1% [at 6.55 µM]
CCN(Cc1ccccc1)C(=O)Cn1c(=O)n(C)c2cnc(-c3ccccc3)nc21,Potency,NIH3T3,inactive
same,Potency,C33A,inactive
same,Potency,CASKI,inactive
same,Potency,Es-2,inactive
same,Potency,HeLa,inactive
same,Potency,Hek293T,inactive
same,Potency,JEG-3,inactive
same,Potency,OV90,inactive
same,Potency,PA-1,inactive
same,Potency,Tov-21-G,inactive
same,Potency,Tov112D,inactive
Cc1[nH]c(/C=C2\C(=O)Nc3ccc(S(=O)(=O)N(C)c4cccc(Cl)c4)cc32)c(C)c1C(=O)N1CCN(C)CC1,Potency,C33A,inactive
same,Potency,CAOV3,25.1 µM (active)
same,Potency,CASKI,inactive
same,Potency,Es-2,inactive
same,Potency,HeLa,inactive
same,Potency,Hek293T,inactive
same,Potency,JEG-3,inactive
same,Potency,OV90,inactive
same,Potency,PA-1,inactive
same,Potency,SKOV3,inactive
same,Potency,Tov-21-G,inactive
O=C1C[C@]23C=CCN4CCC5c6cc7c(cc6N1[C@@]5(CC2)C43)OCO7 (stereo not given in full),Potency,C33A,inactive
same,Potency,CAOV3,inactive
same,Potency,CASKI,inactive
same,Potency,Es-2,inactive
same,Potency,HeLa,inactive
same,Potency,Hek293T,inactive
same,Potency,JEG-3,inactive
same,Potency,OV90,inactive
same,Potency,PA-1,inactive
COc1cc2ncnc(Nc3cccc(I)c3)c2cc1OC,Potency,NIH3T3,inactive
same,Potency,C33A,inactive
same,Potency,CASKI,inactive
same,Potency,Es-2,inactive
same,Potency,Hek293T,inactive
same,Potency,JEG-3,inactive
same,Potency,OV90,inactive
same,Potency,PA-1,inactive
same,Potency,Tov-21-G,inactive
same,Potency,Tov112D,inactive
CCCN(CCc1ccsc1)C1CCc2c(O)cccc2C1 (stereo not given),Potency,NIH3T3,inactive
same,Potency,C33A,inactive
same,Potency,CASKI,inactive
same,Potency,Es-2,inactive
same,Potency,HeLa,inactive
same,Potency,Hek293T,inactive
same,Potency,JEG-3,inactive
same,Potency,OV90,inactive
same,Potency,PA-1,inactive
same,Potency,SKOV3,inactive
same,Potency,Tov-21-G,inactive
same,Potency,Tov112D,inactive
CCCc1cc(C)n(C)c(=O)c1CN(C)C(=O)c1cc(-c2ccc(N3CCN(C(C)C)CC3)nc2)cc2c1cnn2C(C)C,Potency,NIH3T3,inactive
same,Potency,CASKI,inactive
same,Potency,Es-2,inactive
same,Potency,Hek293T,inactive
same,Potency,JEG-3,inactive
same,Potency,OV90,inactive
same,Potency,PA-1,inactive
same,Potency,SKOV3,inactive
same,Potency,Tov-21-G,inactive
same,Potency,Tov112D,inactive
OC(CC1c2ccccc2-c2cncn21)C1CCCCC1 (stereo not given),Potency,C33A,inactive
same,Potency,CAOV3,inactive
same,Potency,CASKI,inactive
same,Potency,Es-2,inactive
same,Potency,HeLa,inactive
same,Potency,Hek293T,inactive
same,Potency,JEG-3,inactive
same,Potency,OV90,inactive
same,Potency,PA-1,inactive
same,Potency,SKOV3,inactive
same,Potency,Tov-21-G,inactive
same,Potency,Tov112D,inactive
O=C(c1cc(Cc2n[nH]c(=O)c3ccccc23)ccc1F)N1CCCNCC1,Potency,C33A,inactive
same,Potency,CAOV3,inactive
same,Potency,CASKI,inactive
same,Potency,Es-2,inactive
same,Potency,HeLa,inactive
same,Potency,Hek293T,inactive
same,Potency,JEG-3,inactive
same,Potency,OV90,inactive
same,Potency,PA-1,inactive
same,Potency,SKOV3,inactive
same,Potency,Tov-21-G,inactive
same,Potency,Tov112D,inactive
